We go through 22 compounds from ChEMBL document CHEMBL5308504, “Tm Shift (DSF) assay results for EUbOPEN Chemogenomics Library” (2023).

“And” between values parts separate entries of the source, which are not always exact repeats. Equal values may be shown once.

Assay [1] concerns the target Bromodomain-containing protein 4 (Homo sapiens) (UniProt O60885). To be noted: Compound concentration 20.0 uM, Protein concentration 2.0 uM, Result type QC Liability.
The target of assay [2] is T1, Transcription intermediary factor 1-alpha (Homo sapiens) (UniProt O15164).
T1 sequence (whole entry): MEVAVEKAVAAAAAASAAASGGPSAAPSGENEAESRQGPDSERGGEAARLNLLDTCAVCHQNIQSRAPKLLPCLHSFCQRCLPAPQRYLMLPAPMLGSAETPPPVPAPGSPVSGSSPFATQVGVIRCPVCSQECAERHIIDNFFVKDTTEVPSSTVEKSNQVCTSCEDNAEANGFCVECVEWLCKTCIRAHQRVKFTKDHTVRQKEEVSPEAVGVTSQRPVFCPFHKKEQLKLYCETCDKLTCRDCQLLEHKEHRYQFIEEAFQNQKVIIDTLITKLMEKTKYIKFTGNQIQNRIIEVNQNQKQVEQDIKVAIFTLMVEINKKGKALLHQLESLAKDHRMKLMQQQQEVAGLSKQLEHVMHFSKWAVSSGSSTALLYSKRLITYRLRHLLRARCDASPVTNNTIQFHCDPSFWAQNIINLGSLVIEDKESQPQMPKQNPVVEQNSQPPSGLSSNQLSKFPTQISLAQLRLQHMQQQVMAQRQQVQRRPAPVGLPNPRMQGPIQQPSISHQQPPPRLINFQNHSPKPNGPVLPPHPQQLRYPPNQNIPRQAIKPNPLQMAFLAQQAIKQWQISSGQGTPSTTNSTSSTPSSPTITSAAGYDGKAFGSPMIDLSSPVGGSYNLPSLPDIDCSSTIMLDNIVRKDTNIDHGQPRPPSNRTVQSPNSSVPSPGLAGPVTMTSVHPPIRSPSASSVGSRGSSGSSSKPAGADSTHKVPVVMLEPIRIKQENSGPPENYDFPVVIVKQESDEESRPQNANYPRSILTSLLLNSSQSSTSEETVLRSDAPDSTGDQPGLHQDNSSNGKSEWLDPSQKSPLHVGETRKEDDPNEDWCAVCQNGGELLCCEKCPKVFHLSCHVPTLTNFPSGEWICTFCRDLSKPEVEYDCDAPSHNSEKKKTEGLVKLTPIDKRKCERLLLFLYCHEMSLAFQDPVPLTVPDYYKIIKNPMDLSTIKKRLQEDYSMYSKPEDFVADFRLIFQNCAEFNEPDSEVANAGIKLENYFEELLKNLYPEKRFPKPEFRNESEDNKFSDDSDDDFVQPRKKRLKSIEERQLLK
To be noted: Compound concentration 20.0 uM, Protein concentration 2.0 uM, Result type QC Liability.

On to `CN(C)c1ncc2cc(-c3ccc(-c4ncccc4F)cc3Cl)c(=O)n(C[C@H]3OC[C@H](N)CO3)c2n1`, for which the values for the ΔTm in assay [1] and in assay [2] were -2 °C and -2.59 °C, respectively.
Turning to `CCn1c(-c2nonc2N)nc2ccccc21`, the figures for the ΔTm in assay [1] and in assay [2] were -0.33 °C and -1.27 °C, respectively.
For the compound `CCc1ccccc1C(=O)Nc1n[nH]c2c(C)c(F)c(C3C(C#N)=C(C)N(C)C(C)=C3C#N)cc12`, the ΔTm was -3.05 °C in assay [1] and -0.71 °C in assay [2].
The like results for `Cc1cc(-c2cc3ncccc3c(OC[C@H]3CCCNC3)n2)ccc1N(C)C` were, in that order, -2.56 °C and -2.49 °C.
Turning to `COCc1nc2cnc3cc(-c4c(C)noc4C)c(OC[C@H]4CCNC4)cc3c2n1[C@H](C)c1ccccc1`, the ΔTm in assay [2] was -1.74 °C.
Regarding `COc1ccccc1[C@@H]1CNCCC12CCN(C(=O)[C@](OC)(c1ccccc1)C(F)(F)F)CC2`, the ΔTm was -0.33 °C in assay [1] and 0.2 °C in assay [2].
Turning to `CC(C)C(=O)N1CCC(c2cn(C)c3ncc(NC(=O)c4cccc(C#N)c4)c(C(F)(F)F)c23)CC1`, the ΔTm in assay [1] was -2.27 °C; in assay [2] it was -2.5 °C.
Take `C[C@@H]1C[C@H](C)CN(c2ncc(Cl)c(Nc3ccc4c(c3)cc(OC(C)(C)C(=O)O)c(=O)n4C)n2)C1`: the ΔTm was -0.93 °C in assay [1] and 0.15 °C in assay [2].
`COc1ccccc1S(=O)(=O)Nc1ccc2c(c1)CN(C)C(=O)N2`: the ΔTm in assay [2] is -1.03 °C.
`Cc1ccc(-n2nc(C(C)(C)C)cc2NC(=O)Nc2ccc(OCCN3CCOCC3)c3ccccc23)cc1`: the ΔTm in assay [1] was 0 °C and -1.27 °C; in assay [2], -0.19 °C and -3.17 °C.
For the compound `CNC(=O)c1cc(C(=O)N[C@H]2[C@@H]3COC[C@@H]32)cc2c1O[C@@H](CF)[C@@H]2c1ccccc1`, in assay [2], the ΔTm was -2.85 °C.
In the case of `CC[C@H](NC(=O)[C@H](C)NC)C(=O)N1C[C@@H](O)C[C@H]1Cc1c(-c2[nH]c3cc(F)ccc3c2C[C@@H]2C[C@H](O)CN2C(=O)[C@H](CC)NC(=O)[C@H](C)NC)[nH]c2cc(F)ccc12`, the ΔTm in assay [1] is -3.47 °C; in assay [2] it was -3.97 °C.
The like results for `CN1C(=O)[C@@H](NC(=O)c2cc(Cc3ccccc3)on2)COc2ccccc21` were, in that order, -1.02 °C and -3.21 °C.
As for `Cc1cc(NC(=O)c2cccc(NC(=O)/C=C/CN(C)C)c2)ccc1Nc1nccc(-c2cccnc2)n1`, the ΔTm in assay [1] is -1.31 °C; in assay [2], -1.44 °C.
Take `COc1ccc2c(O[C@@H]3C[C@H]4C(=O)N[C@]5(C(=O)O)CC5/C=C\CCCCC[C@H](NC(=O)OC5CCCC5)C(=O)N4C3)cc(-c3csc(NC(=O)C(C)C)n3)nc2c1C` (some centres undefined): the ΔTm in assay [2] was 0.14 °C [middle of 4 runs].
With `CC(C)(c1ccc(OCc2cccc(COc3ccc(C(=N)N)cc3)c2)cc1)c1ccc(O[C@@H]2O[C@H](C(=O)O)[C@@H](O)[C@H](O)[C@H]2O)cc1`, the results for the ΔTm in assay [1] and in assay [2] were 0.58 °C and -5.37 °C, respectively.
The like results for `CCc1nc(C2CCC2)n2nc(-c3ccccc3)[nH]c(=O)c12` were, in that order, 0.07 °C and 0.37 °C.
On to `C#Cc1cnc2[nH]cc(-c3cccc4c3CCN4C(=O)[C@@H]3CCCN3C#N)c2c1`, for which the ΔTm in assay [1] was -0.57 °C; in assay [2] it was -0.61 °C.
With `CN[C@@H]1CC[C@@H](c2ccc(Cl)c(Cl)c2)c2ccccc21`, the ΔTm in assay [1] was -1.03 °C; in assay [2], -3.59 °C.
For the compound `O=C(NC[C@@H]1[C@H]2CN(C(=O)OCc3cc(C(F)(F)F)cc(C(F)(F)F)c3)C[C@@H]12)c1ccc2[nH]nnc2c1`, the ΔTm was found to be 2.07 °C in assay [1] and 1.3 °C in assay [2].
Regarding `COc1cc(-c2cncc(-c3ccc(N4CCN(C(C)C)CC4)cc3)c2C)cc(F)c1C(=O)N1CCCC1`, the values for the ΔTm in assay [1] and in assay [2] were -3.15 °C and -3.48 °C, respectively.
For `CCNC(=O)c1ccc2c(c1)NC(=O)/C2=C(\Nc1ccc(CN(C)C)cc1)c1ccccc1`, in assay [2], the ΔTm was 0.37 °C and -3.62 °C.

The ΔTm is the shift of the melting midpoint relative to a reference.
